Rab9 promoter act – Rab9 promoter activation | Huh7 Rab9 promoter-luciferase reporter, luminescence, 24 h | Potency, µM (highest dose often 9.22 µM), for the others: top-dose activation, negative = inhibition, actives largely listed as activators | hit rate 2.8% among 320,000 | AID 485297; also: % of control where 0% means no effect; nearly all actives have a fitted effect of over 60% in size
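Huh7 reporter line, Rab9 promoter upstream of luciferase. Compound exposure 24 h at 37 °C in reduced-serum medium with 10% FBS. Read-out: luminescence.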
ELG1 genotox – induces genotoxicity in HEK293T cells with luciferase-tagged ELG1; Potency, µM (doses to about 46 µM), inactives show at the top dose activity change, positive = activation, usual class: activators; hit rate 1.3% among 330,000; HEK293T ELG1-luciferase reporter, luminescence, 16 h; also: % of control where 0% means no effect; nearly all actives have a fitted effect of over 60% in size
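HEK293T cells expressing luciferase-tagged ELG1 were exposed to compound or DMSO vehicle for 16 hr at 37 °C and 5% CO2. Luciferase activity was then measured with ONE-Glo after 30 min at room temperature.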
FLuc modulator – inhibits or activates purified firefly luciferase, miR-21 counter-screen | P08659 | hit rate 6.9% among 360,000 | Potency, µM (top dose mostly 57.5 µM), for inactives: at the top dose activity change, negative = inhibition, hits mostly inhibitors | purified FLuc, Km substrates, luminescence inhibition;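 also: plate controls were vehicle for no effect and reference inhibitor for full effect; nearly all actives have a fitted effect of over 55% in size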
Target sequence (P08659 whole entry, looked up): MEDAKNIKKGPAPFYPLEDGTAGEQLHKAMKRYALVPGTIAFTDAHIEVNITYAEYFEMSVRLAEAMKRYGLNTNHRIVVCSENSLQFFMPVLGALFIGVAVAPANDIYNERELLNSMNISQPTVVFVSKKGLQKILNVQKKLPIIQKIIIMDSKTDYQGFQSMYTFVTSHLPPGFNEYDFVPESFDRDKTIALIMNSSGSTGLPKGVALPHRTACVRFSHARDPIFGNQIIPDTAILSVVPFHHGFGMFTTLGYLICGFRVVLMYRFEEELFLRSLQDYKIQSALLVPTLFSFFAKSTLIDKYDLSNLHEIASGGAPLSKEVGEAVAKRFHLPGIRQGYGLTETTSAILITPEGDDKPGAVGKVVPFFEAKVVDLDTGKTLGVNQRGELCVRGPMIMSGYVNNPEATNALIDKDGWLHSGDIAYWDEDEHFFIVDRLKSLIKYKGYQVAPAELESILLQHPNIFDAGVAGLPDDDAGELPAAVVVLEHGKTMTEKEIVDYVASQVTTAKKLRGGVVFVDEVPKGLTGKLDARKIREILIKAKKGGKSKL
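Biochemical qHTS of compounds, final roughly 60 µM downward over six points, against 10 nM purified firefly luciferase using Km concentrations of substrates (10 uM D-luciferin, 10 uM ATP) in Tris acetate pH 7.5 buffer; luminescence output.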
Luc counter – counter-screen: inhibitors of Kinase-Glo firefly luciferase; Kinase-Glo luciferase, ATP luminescence, 8 min; Potency, µM (titrated, usually from 38.3 µM), for the others: top-dose activity change, negative = inhibition, actives largely listed as inhibitors; hit rate 0.28% among 200,000; AID 1379; also: % is scaled to controls: 0 for no effect and ±100 for the full control effect; nearly all actives have a fitted effect of over 60% in size
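Inhibition of Kinase-Glo luciferase light generation was assessed at 10 uM ATP in pH 7.2 imidazole buffer, with luminescence measured after eight minutes at ambient temperature.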
NPC1 prom act – activates the NPC1 promoter; Potency, µM (highest dose often 9.22 µM), for the others: at the highest dose activation, most hits filed as activators; Huh7 NPC1 promoter luciferase reporter, 24 h; hit rate 2.4% among 320,000; AID 485313; also: % of control where 0% means no effect; nearly all actives have a fitted effect of over 60% in size
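Stably transfected Huh7 (NPC1 promoter→luciferase), 1500 cells/well in Opti-MEM + 10% FBS, 2 h settle, then compound 24 h at 37 °C. Luminescence after 10 min with Amplite reagent.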
SMN2 splice enh – increases expression of the SMN2 splice variant | HEK293 SMN2-luciferase splicing reporter, luminescence, 30-36 h | Potency, µM (highest dose often 46.1 µM), without a hit: top-dose activity change, positive = activation, hits mostly activators | hit rate 2.8% among 210,000 | AID 1458; also: % of control where 0% means no effect; nearly all actives have a fitted effect of over 55% in size
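qHTS luciferase splicing reporter: luminescence rises when SMN2 exon 7 is included in transfected HEK293 cells. Compound exposure lasted 30-36 h at 37C, with 4.5 mM final sodium butyrate as control, followed by a ONE-Glo read.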
* marks the source's active call; other numbers are inactive results; ? = inconclusive; nt = not tested or not shown; [ ] = dose if it differs, or a comment. This is a sample that favours compounds with a hit; in the whole collection about 7.5% have one here. Calls follow the shape of the dose curve; as a rule, active = well fitted curve in the direction sought with a large enough effect; inconclusive = small, poorly fitted or top-dose-only effect, or another doubt; inactive = no such curve, though single readings can be large; an effect the other way counts as inactive or inconclusive. Potency is read from the fitted curve at half-maximal effect.

SMILES	Rab9 promoter act	ELG1 genotox	FLuc modulator	Luc counter	NPC1 prom act	SMN2 splice enh
COc1ccc(-c2cc(C(=O)NCC3CCCO3)on2)cc1OC (centres undefined)	-4.1%	5.2%	-9.3%	nt	-5.2%	nt
COc1ccc(-c2cc(C(=O)OCc3ccccn3)c3ccccc3n2)cc1	15.6%	-2.7%	6.75µM*	nt	10.7%	nt
CCCCCOC(=O)NCC(O)c1ccccc1 (centres undefined)	4.47µM*	?	13.5µM*	-9.2%	2.51µM*	?
COc1ccc(CCNC(=O)CN(C)S(=O)(=O)c2cccs2)cc1	-5.4%	-0.6%	8.9%	nt	-1.7%	nt
Cn1c(/C(C#N)=C/c2ccccc2Br)nc2ccccc21	nt	nt	7.57µM*	nt	nt	4.5%
O=C(CN1C(=O)/C(=C/c2ccc(Cl)cc2)SC1=S)NC1C=CS(=O)(=O)C1 (centres undefined)	0.6%	1.0%[9.26 µM]	-7.2%	nt	-7.2%	nt
COc1ccccc1/C=C/C=C1\Oc2c(ccc(O)c2CN2CCN(CCO)CC2)C1=O	2.8%	8.7%	3.79µM*	-1.9%	3.0%	24.5%
CCOC(=O)c1c(C)oc2c1c(C=NCC1CCCO1)c(O)c1ccccc12 (centres undefined)	-3.1%	-10.7%	9.53µM*	-5.5%	-0.5%	24.9%
O=C(CC1C(=O)NCCN1CC1CCCCC1)NCc1cc(F)ccc1F (centres undefined)	1.2%	0.1%	-1.5%	-1.0%	-6.9%	nt
CCN(CC)C(=O)COc1ccc2oc(-c3ccco3)cc(=O)c2c1	26.6%	10.5%	15.1µM*	0.6%	13.7%	nt
COC(=O)CC1C(=O)NCCN1C(=O)c1cc(OC)c(OC)cc1OC (centres undefined)	-5.5%	-0.6%	-1.4%	nt	1.7%	nt
Cc1ccc(C(=O)NCCC(C)C)cc1NC(=O)c1nsc2ccccc12	nt	nt	0.4%	nt	nt	nt
Cc1ccccc1Cn1c(SCc2ccc(C(=O)NC3CCCCC3)cc2)nc2ccncc21	nt	nt	?	nt	nt	-15.1%
CCOC(=O)c1cccc(NC(=O)/C=C/c2ccc([N+](=O)[O-])cc2)c1	8.0%	2.1%	2.69µM*	0.5%	3.0%	-56.0%
Cc1ccc(Cn2ccc(NC(=O)c3noc4c3CCCC4)n2)cc1	?	20.6µM*	?	5.8%	?	2.7%
Oc1ccc(/C=N/Nc2ncc(Cl)cc2Cl)cc1	12.9%	?	?	nt	14.6%	nt
O=C(Cc1n[nH]c(=O)c2ccccc12)Nc1cc(C(F)(F)F)ccc1-n1cncn1	2.9%	-5.5%	-1.9%	nt	-0.7%	nt
CCOC(=O)Cc1c(C)nc2c(-c3ccccc3)c(C)[nH]n2c1=O	1.9%	-2.9%	-11.7%	1.3%	2.1%	-17.1%
CCN(CC)CCCCCCCCOC(=O)c1cc(OC)c(OC)c(OC)c1	-16.3%[46.1 µM]	18.3µM*	6.8%	-1.7%	-11.4%[46.1 µM]	21.6%
Cc1cccc(C)c1NC(=O)CNC(=O)c1ccccc1OCc1ccccc1	0.8%	-4.6%	1.4%	nt	-1.2%	nt
CCOc1ccc(C(=O)c2cn(CC(=O)Nc3ccc(OC)cc3)c3cc4c(cc3c2=O)OCO4)cc1	nt	nt	3.9%	nt	nt	-6.3%
CCN(CC)c1ccc(NC(=O)Nc2cccc(C(C)=O)c2)cc1	nt	nt	1.69µM*	-1.6%	nt	16.1%
CC/C=C\C/C=C\C/C=C\C/C=C\C/C=C\C/C=C\CCC(=O)NCCCC(=O)O	nt	nt	nt	1.9%	nt	-7.9%
COC(=O)CCc1sc(Nc2ccccc2)nc1-c1ccc(OC)cc1	24.9%	?	23.9µM*	1.5%	14.8%	?
CC(=O)c1cccc(NC(=O)c2cc(-c3ccc(F)cc3)on2)c1	-0.2%	10.5%	?	-2.5%	20.8%	-11.7%
SMILES	Rab9 promoter act	ELG1 genotox	FLuc modulator	Luc counter	NPC1 prom act	SMN2 splice enh
Cc1ccc2nc(-c3ccc(Cl)c(NC(=O)COc4ccc([N+](=O)[O-])cc4)c3)oc2c1	nt	nt	-9.5%	nt	nt	15.7%
CC1=NNC(=O)C1CC(=O)N/N=C/C(Br)=C/c1ccccc1 (centres undefined)	-2.7%	0.0%	-4.7%	nt	-2.0%	nt
COC(=O)N[C@@H](c1cccc(F)c1)C(C(C)=O)C(=O)OC (some centres undefined)	nt	nt	nt	-3.9%	nt	-5.5%
CCOc1ccccc1NC(=O)Cn1ncc2c([nH]c3ccccc32)c1=O	nt	nt	0.0%	nt	nt	nt
COc1ccc(Br)cc1CNC(=O)C1CCCCN1S(=O)(=O)c1ccc(F)cc1 (centres undefined)	nt	nt	-10.2%	nt	nt	nt
NC(=Nc1ccc(Br)cc1)c1ccccc1	20.1%	?	?	nt	24.0%	nt
Cc1cc(NC(=O)c2ccc3c(c2)C(=O)N(C(C)(C)C)C3=O)no1	?	?	-3.1%	nt	16.7%	nt
COc1ccc(/C=C2/SC(=S)N(CCCC(=O)N3CCN(C)CC3)C2=O)cc1	-7.3%	1.4%	21.3µM*	nt	-4.8%	nt
Cc1occc1-c1nnc(SCC(=O)Nc2ccccn2)o1	?	?	-2.7%	1.1%	?	10µM*
CN(c1cccc(NC(=O)COc2ccc(Cl)cc2Cl)c1)S(C)(=O)=O	?	8.0%	1.2µM*	0.5%	29.4%	29.9%
CCCCCNc1nc(-c2ccccc2)cs1	2.82µM*	7.31µM*	1.9µM*	-5.9%	3.98µM*	20.2%
Cc1cccn2c(=O)nc(SCC(=O)c3ccccc3)nc12	18.1%	20.6µM*	-1.9%	nt	17.4%	nt
COc1ccc(S(N)(=O)=O)cc1C(=O)OCC(=O)N1CCCC(C)C1 (centres undefined)	nt	2.9%	nt	nt	nt	nt
CCOC(=O)c1ccccc1NC(=O)c1ccc2c(Cl)c3c(nc2c1)CCC3	nt	nt	5.36µM*	nt	nt	7.8%
COCCNC(=O)c1ccc2c(Cl)c3c(nc2c1)CCC3	3.55µM*	?	8.49µM*	nt	?	nt
Cc1csc2c(N3CCC(C(=O)O)CC3)ncnc12	17.8%	8.3%	16.9µM*	nt	1.9%	nt
Cc1ccc(C(=O)/C=C/Nc2ccccc2C(N)=O)cc1	0.316µM*	6.51µM*	0.135µM*	11.2µM*	0.631µM*	0.708µM*
O=C(c1cc(-c2ccc(Cl)c(Cl)c2)on1)N1CCCC1	2.24µM*	?	-17.0%	-1.3%	3.55µM*	11.2µM*
O=C(NC1CC2CCCC(C1)N2C(=O)NC1CCCCC1)c1ccc(F)cc1 (centres undefined)	-2.6%	0.8%	5.7%	nt	2.7%	nt
COc1ccc(/C=C2/N=C3CCCCCN3C2=O)cc1	-2.8%	?	16.9µM*	-1.3%	-0.8%	0.3%
CCc1ccc(-c2cc3c(=O)n(CC(=O)NCCCN4CCN(C)CC4)ncn3n2)cc1	2.82µM*	?	2.39µM*	nt	2.82µM*	nt

Bioassay records as filed in PubChem BioAssay.
